Source: PubChem (National Center for Advancing Translational Sciences (NCATS))
Compounds with a hit are over-represented: about 19% of the library has one in this group of screens.
TDP1 cell CPT: qHTS for Inhibitors of human tyrosyl-DNA phosphodiesterase 1 (TDP1): qHTS in cells in presence of CPT; chicken DT40 Tdp1-/-;hTDP1 cells + 20 nM CPT, ATP luminescence, 48 h; Potency, µM (doses to about 46.2 µM), inactives show top-dose activity change, negative = growth inhibition, most hits filed as inhibitors; actives 12% (n = 420,000); AID 686979, 2013; note: potency is the fitted concentration of half-maximal effect; % is set by controls: 0 for no effect and ±100 for the full control effect; nearly all actives have a fitted effect of over 55% in size
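Cell growth measured by CellTiter-Glo luminescence after a minimum 48 h, 37 C compound exposure with 20 nM CPT in Tdp1-knockout DT40 cells stably expressing hTDP1, seeded 400/well; qHTS titration format.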
IL-1B inflam inh: qHTS for Inhibitors of Inflammasome Signaling: IL-1-beta AlphaLISA Primary Screen | AID 743279, 2014 | THP-1 LPS/ATP IL-1B secretion, AlphaLISA, 16 h; hits give low values | actives 4.7% (n = 360,000) | activity change, % at 57.5 µM; in the data active = activity change below about -50%; inconclusive = mostly about -30% to -49%; note: % is set by controls: 0 for no effect and ±100 for the full control effect
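Secreted IL-1B measured by AlphaLISA bead assay after 16 h compound exposure of THP-1 cells; compounds (final up to 57.5 uM) added 1 h before LPS (250 ng/mL) and ATP (1.25 mM) stimulation; lower signal means less secretion.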
DT40 TDP1 no CPT: qHTS for Inhibitors of human tyrosyl-DNA phosphodiesterase 1 (TDP1): qHTS in cells in absence of CPT | DT40 Tdp1-/- hTDP1 cells, no CPT, ATP luminescence, 48 h | Potency, µM (titrated, usually from 46.2 µM), inactives show at the top dose activity change, negative = growth inhibition, hits mostly inhibitors | actives 15% (n = 420,000); note: potency is the fitted concentration of half-maximal effect; % is set by controls: 0 for no effect and ±100 for the full control effect; nearly all actives have a fitted effect of over 55% in size
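A cellular qHTS used chicken DT40 cells lacking endogenous Tdp1 but carrying stably transfected human TDP1. Compounds were applied without camptothecin, and cell growth kinetics were judged by ATP-dependent luminescence after ≥48 hr.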
Chronic BCR inh: qHTS Assay to Find Inhibitors of Chronic Active B-Cell Receptor Signaling; ABC-DLBCL IkBa-CBG/CBR reporter, luminescence ratio, 4 h; Potency, µM (titrated, usually from 46.1 µM), for inactives: at the top dose activity change, negative = inhibition, usual class: inhibitors; actives 0.05% (n = 340,000); active = well fitted inhibition curve with a large enough effect in the signal ratio, with a control signal flat, not every such curve was filed as active; inconclusive = small, poorly fitted or top-dose-only effect, or effect the other way, or a change in a side signal; the % refers to the signal ratio;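 note: potency is the fitted concentration of half-maximal effect; plate controls were basal doxycycline-induced cells for no effect and cells given 10 µM MG132 for full effect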
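Compounds up to 46 uM were incubated four hours with TMD8 cells whose green CBG68 luciferase is fused to IkappaBalpha; red CBR luminescence normalised the signal, and concentration-effect curves were fitted to fusion, red and ratio data.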
MCF10A rereplic: A quantitative high throughput screen for small molecules that induce DNA re-replication in MCF 10a normal breast cells. MCF 10A DNA re-replication, Hoechst nuclear intensity, 48 h. AID 624296, 2012. actives 2.9% (n = 350,000). Potency, µM (highest dose often 46.1 µM), for inactives: at the top dose activity, positive = re-replication, hits mostly activators; note: potency is the fitted concentration of half-maximal effect; % of control where 0% means no effect; nearly all actives have a fitted effect of over 50% in size
SW480 rerep: A quantitative high throughput screen for small molecules that induce DNA re-replication in SW480 colon adenocarcinoma cells | SW480 DNA re-replication, Hoechst DNA content imaging, 48 h | Potency, µM (doses to about 46.1 µM), inactives show at the highest dose re-replication activation, most hits filed as activators | actives 1.8% (n = 340,000) | AID 624297, 2012; note: potency is the fitted concentration of half-maximal effect; % of control where 0% means no effect; nearly all actives have a fitted effect of over 55% in size
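First, 250 cells per well were seeded. Next, compound or vehicle (23 nL) was pinned in, plates sat 48 hr at 37 C. Finally Hoechst was added for 40 min before fluorescence scanning.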
The depositor's hits bear a star; ? = inconclusive; · = no result shown. Unless noted, calls come from the whole dose curve; as a rule, active = well fitted curve in the direction sought with a large enough effect; inconclusive = small, poorly fitted or top-dose-only effect, or another doubt; inactive = no such curve, though single readings can be large; an effect the other way counts as inactive or inconclusive.

SMILES	TDP1 cell CPT	IL-1B inflam inh	DT40 TDP1 no CPT	Chronic BCR inh	MCF10A rereplic	SW480 rerep
O=C(CN1CCCCC1)Nc1cc(S(=O)(=O)N2CCOCC2)ccc1N1CCCC1	-19%	-11	-17%	6%	-1%	-3%
c1ccc(SCc2cn(C[C@H]3CC[C@@H]([C@@H]4CC[C@H](Cn5cc(CSc6ccccc6)nn5)O4)O3)nn2)cc1	?	-8	16µM*	15%	11%	-15%
Cc1ccc(C(=O)c2cc([N+](=O)[O-])ccc2N2CCCCC2)c(C)c1	1µM*	-9	0.65µM*	?	?	1.3µM*
CCOC(=O)N1CCN=C1SCc1ccc(C(F)(F)F)cc1	1%	-82*	?	-27%	6%	-2%
COc1ccc(-c2oc3ncnc(NCCCN(C)C)c3c2-c2ccc(OC)cc2)cc1	?	-64*	18µM*	?	11%	?
COc1ccccc1C(=O)C1CCCN(C(=O)CCn2cnnn2)C1 (configuration not stated)	-22%	4	17%	1%	0%	0%
O=c1[nH]c(-c2ccccn2)nc2ccccc12	29µM*	23	16µM*	?	?	?
Oc1ccccc1N1CCN(c2ccc3ccccc3n2)CC1	0%	?	-28%	0%	24%	-9%
COc1ccc(C(=O)CCN2CCCC(C)C2)cc1 (configuration not stated)	23µM*	-24	?	1%	?	?
Cc1cc(C)n2nc(S(=O)(=O)NC(C)(C)C)nc2n1	-1%	29	10%	4%	0%	-6%
C#CCOCCOCCOCCNc1nc(N2CCN(C(=O)[C@H](CCC(=O)O)n3cc([C@@H](N)CCCCN)nn3)CC2)nc(N2CCN(C(=O)[C@H](CCCCN)n3cc([C@@H](N)CC(N)=O)nn3)CC2)n1	8%	18	2%	1%	0%	-10%
Cc1cc(C)cc(NC(=O)Nc2ccc3c(c2)N(C)C(=O)CS3)c1	?	-50*	?	3%	22%	?
Cc1ccc(NC(=O)c2oc3ccc(Br)cc3c2C)cc1S(=O)(=O)N1CCOCC1	?	0	-23%	·	-1%	-4%
COc1ccc(OC)c(CNc2ccc([N+](=O)[O-])cc2C)c1	6%	-69*	0%	7%	-9%	4%
O=C(CNC(=O)c1ccc(Br)o1)Nc1ccc(F)c(S(=O)(=O)N2CCOCC2)c1	-16%	31	-16%	?	1%	-7%
CSc1nc(N)nc2c1ncn2CC(=O)NCCCc1ccccc1	?	27	15µM*	0%	0%	20%
CCC(C)C(NC(=O)C1CCC(C)CC1)C(=O)NC(C(=O)OC)C(C)C (configuration not stated)	-15%	12	?	1%	1%	-3%
COc1ccc(C(=O)/C=C/c2cc(OC)c(O)c(OC)c2)c(F)c1	?	-100*	16µM*	?	?	27%
CCCCN(CCCNC(=O)CN1C(=O)COc2ccc(S(=O)(=O)N3CCC(C)CC3)cc21)Cc1ccccc1	?	36	?	-5%	-3%	11%
CCOC(=O)c1oc2ccc(S(=O)(=O)n3nc(-c4ccc(C)cc4)cc3N)cc2c1C	12µM*	8	16µM*	5%	1%	-1%
CC(=O)c1cccc(-c2ccnc3c2CC(C(=O)Nc2cccc(C(F)(F)F)c2)O3)c1 (configuration not stated)	26µM*	44	13µM*	·	·	·
